Among the data in PubChem BioAssay (NCATS) are Potency values, retold here.

Inconclusive results are not listed. A call without a number means that no potency is given here. The source made the active and inactive calls. Calls follow the shape of the dose curve; as a rule, active = well fitted cell-killing curve with a large enough effect; inconclusive = small, poorly fitted or top-dose-only effect, or effect the other way; inactive = flat fitted curve, though single readings scatter.

The assay concerns Tov-21-G. As to the kind of experiment: Primary qHTS to identify gynecologic anti-cancer compounds using libraries of approved drugs and bioactive compounds (AID 1345084). Also: nearly all actives have a fitted effect of over 55% in size. The settings on record: Gynecologic cancer cell panel viability, ATPlite luminescence, 48 h; series mostly up to 57.5 µM. The procedure, abridged:
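ATP-based viability (ATPlite), 1,000 cells/well, 16 h pre-incubation, 48 h compound at 37 C, 5% CO2, 15 min RT before read.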
In general terms: In qHTS, concentration-response curves come from the screen itself.
In the case of `C[C@@H](c1ccccc1)N(C(N)=NC#N)c1cccc2ncccc12`, the Potency entry was “inactive”.

On to `COc1cc(/C=C/C(=O)OC[C@H]2O[C@@H](OC3CC(C)=C(C(=O)O)C(C)(C)C3)[C@H](O)[C@@H](O)[C@@H]2O)cc(OC)c1O` (stereo partly drawn), for which the Potency result is “inactive”.

In the case of `CCC(C)C(=O)O[C@H]1C[C@](C)(O)[C@]23OC(C)(C)[C@H](C[C@H](OC(=O)c4ccccc4)[C@]2(COC(C)=O)[C@H]1OC(=O)C(C)CC)[C@H]3OC(C)=O` (stereo partly drawn), the Potency entry was “inactive”.

For `CC(=O)NC1CC(=O)C23C(=O)NC(Cc4c[nH]c5ccccc45)C2C(C)=C(C)C(O)C3/C=C/CC(C)/C=C(/C)C(O)C1O` (stereo not drawn), the Potency entry was “inactive”.

Consider `COc1ccc(N2CCN(CCCNC(=O)Cn3c(=O)c4cccn4c4c(C)ccnc43)CC2)cc1`, for which the Potency entry was “inactive”.

For the compound `OC[C@H]1O[C@@H](OCc2ccccc2)[C@H](O[C@@H]2OC[C@@H](O)[C@H](O)[C@H]2O)[C@@H](O)[C@@H]1O`, the Potency entry is “inactive”.

On to `O=C(/C=C/c1ccc(O)cc1)OC[C@@]1(O)C=C[C@@H]2C(C(=O)O)=CO[C@@H](O[C@@H]3O[C@H](CO)[C@@H](O)[C@H](O)[C@H]3O)[C@@H]21`, for which the Potency result was “inactive”.

Take `CC(C)=C1CC2C(CCC2(C)O)C(C)(O)CC1=O` (stereo not drawn): the Potency result is “inactive”.

In the case of `O=C(/C=C/c1ccc(O)cc1)O[C@H]1[C@H](OC2CCCCC2O)O[C@H](CO)[C@@H](O)[C@@H]1O` (stereo partly drawn), the Potency result was “inactive”.

In the case of `O=C(/C=C/c1ccc(O)c(O)c1)O[C@@H]1[C@@H](O)[C@H](OC2CCCCC2O)O[C@H](CO)[C@H]1O` (stereo partly drawn), the Potency entry is “inactive”.

As to `C/C(=C\CO)CC/C=C(\C)C(=O)O[C@@H]1O[C@H](CO)[C@@H](O)[C@H](O)[C@H]1O`, the Potency result is “inactive”.

Regarding `COC(=O)C1=COC(OC2OC(CO)C(O)C(O)C2O)C2C(C)C(OC(=O)/C=C/c3ccc(O)cc3)C(O)C12` (stereo not drawn), the Potency entry is “inactive”.

In the case of `C[C@]12CC[C@@H]3c4ccc(O)cc4CC[C@H]3[C@@H]1C[C@@H](O[C@@H]1O[C@H](C(=O)O)[C@@H](O)[C@H](O)[C@H]1O)[C@@H]2O`, the Potency result is “inactive”.
